Shown are actives, neighbours in structure and some others; about 2.1% of the full set was active somewhere.
Avidin bead fluor: green autofluorescence of compounds with avidin beads – biophysical, 488/530 nm, flow cytometry, artefact control, profiling panel | fluorescence (KMESF) at 10 µM | 220,000 tested, 0.38% active | compound fluorescence 488/530 nm; stronger effect = higher value; in the data active means fluorescence above about 47
GSH fluor: compound fluorescence on glutathione beads, profiling panel, artefact control, biophysical, 488/530 nm, flow cytometry; GSH beads flow cytometry, compound fluorescence 488/530 nm; stronger effect = higher value; fluorescence (KMESF) at 10 µM; 190,000 tested, 0.25% active; in the data active means fluorescence above about 89;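 further: glutathione beads carrying GST-tagged Bcl family fusion proteins plus one bare bead set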
Efa HMGR inh: inhibitors of E. faecalis class II HMGR, primary screen, biochemical, Enterococcus faecalis. HMG-CoA reductase (Enterococcus faecalis, mvaE). purified E. faecalis HMGR, NADPH absorbance 340 nm kinetic. inhibition, % at 10 µM. 190,000 tested, 0.41% active. AID 1066, 2008;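 active means inhibition above a set limit, the median over all tested compounds plus 3 SD, cut at about 9.5% in these data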;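 further: enzyme runs in reverse so mevalonate oxidation gives rising NADPH absorbance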
EP2 mod: EP2 receptor modulators, cAMP readout, primary screen, cell-based, HTRF cAMP, PGE2 stimulation. 260,000 tested, 0.83% active. AID 940, 2007. Prostaglandin E2 receptor EP2 subtype (Homo sapiens), P43116. EP2-expressing cells, cAMP HTRF FRET, PGE2 co-stimulation. induction, % at 25 µM;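 active means compounds whose cAMP rise, as percent of the full-agonist control response, exceeds 60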;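 further: rat C6 glioma line stably carrying human EP2 under a CMV promoter; the protocol text gives 20 µM as final concentration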
Target sequence (P43116 whole entry, looked up): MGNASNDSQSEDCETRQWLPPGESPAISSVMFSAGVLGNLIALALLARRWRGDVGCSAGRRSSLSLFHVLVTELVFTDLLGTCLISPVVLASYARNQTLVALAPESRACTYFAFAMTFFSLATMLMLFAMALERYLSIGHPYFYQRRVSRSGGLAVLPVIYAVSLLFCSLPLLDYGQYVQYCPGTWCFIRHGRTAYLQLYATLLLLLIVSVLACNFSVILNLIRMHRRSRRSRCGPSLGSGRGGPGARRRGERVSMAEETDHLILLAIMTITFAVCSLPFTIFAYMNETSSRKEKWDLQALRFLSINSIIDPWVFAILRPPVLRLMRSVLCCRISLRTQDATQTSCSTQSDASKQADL
PGE2 EP2 inh: human EP2 receptor antagonists, primary screen, TR-FRET cAMP, C6 glioma cells; Prostaglandin E2 receptor EP2 subtype (Homo sapiens), P43116; C6 glioma cells expressing human EP2; cells stimulated with saturating PGE2; inhibition, % at 25 µM; 260,000 tested, 0.52% active;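 active means percent inhibition above 40 after rounding to a whole number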;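 further: rat C6 glioma host cells with rolipram phosphodiesterase inhibitor present; the protocol text gives 20 µM as final concentration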
Of the large screens only hits and unclear results are named; the others gave an inactive call; ! = repeats disagree.

c1ccc(CSc2ccc(-c3cccs3)nn2)nc1	Efa HMGR inh 12
CSCC[C@H](NC(=O)OC(C)(C)C)c1nnc(SCC=C(C)C)o1	GSH fluor 267
O=C(O)c1cccc(-c2ccc(/C=N/Nc3ccc([N+](=O)[O-])cc3)o2)c1	none (no result: GSH fluor, Efa HMGR inh)
NC(=O)C1Cc2ccccc2CN1S(=O)(=O)c1cccs1 (stereo unspecified)	Efa HMGR inh 9.7
CCOC(=O)C1=C(c2ccccc2)NC(SCC(=O)NC2CCCCC2)=C(C#N)C1c1ccco1 (stereo unspecified)	PGE2 EP2 inh 71
CCN1/C(=C\C=C(C(C)=O)C(C)=O)Sc2ccccc21	none
CCOc1ccc2[nH]c(=O)c(CN(CC3CCCO3)C(=S)NCCCN(C)C)cc2c1 (stereo unspecified)	none (no result: Avidin bead fluor, GSH fluor, Efa HMGR inh)
COc1cc(NS(=O)(=O)c2ccc(Nc3nc(-c4cccc([N+](=O)[O-])c4)cs3)cc2)nc(OC)n1	PGE2 EP2 inh 45
Cc1[nH]c2ccccc2c1C(=O)COC(=O)C1CC(=O)N(Cc2ccccc2)C1 (stereo unspecified)	none
COc1ccccc1-c1cc(C(F)(F)F)nc(S(=O)(=O)CCCC(=O)O)n1	Efa HMGR inh 12
Cc1occc1C(=O)N/N=C/C(Br)=C/c1ccccc1	Efa HMGR inh 10
COCCCn1c(=N)c(C(=O)OC)cc2c(=O)n3cccc(C)c3nc21	none (no result: Avidin bead fluor, GSH fluor, Efa HMGR inh)
CS(=O)(=O)N(CC(=O)NCCSCc1ccccc1)c1ccccc1	none
O=C(Cc1ccccc1)Nc1ccccc1Sc1ccccc1	none
CCc1cc2cc(OC)ccc2nc1SCC(=O)Nc1ccc(OC)cc1OC	none (no result: Avidin bead fluor, GSH fluor, Efa HMGR inh)
O=C(OCC(=O)N1CCN(C(=O)c2ccco2)CC1)C1=COCCO1	Avidin bead fluor 82
COc1cccc2c(=S)c(CCC(C)=O)c(C)[nH]c12	EP2 mod 63
COC(=O)C(C)N1C(=O)S/C(=C/c2cc(C)n(-c3ccccn3)c2C)C1=O (stereo unspecified)	GSH fluor 267 (no result: PGE2 EP2 inh)
CN1[C@@H]2CC[C@H]1CC(OC(c1ccccc1)c1ccccc1)C2 (stereo partly specified)	PGE2 EP2 inh 57 (no result: Avidin bead fluor, GSH fluor, Efa HMGR inh)
CCCOC(=O)C(C)Nc1n[nH]c(=S)[nH]c1=O (stereo unspecified)	PGE2 EP2 inh 86 (no result: Avidin bead fluor, GSH fluor, Efa HMGR inh)
CC(C)C1Cc2c(C#N)c(N)sc(=S)c2CO1 (stereo unspecified)	PGE2 EP2 inh 58.9
CCC1(CC)C(=O)N(C)C(=O)NC1=Nc1ccccc1	GSH fluor 273
C[C@H]1CCC/C=C\[C@@H]2C[C@H](OC(=O)CN(C)C)C[C@H]2[C@@H](O)/C=C\C(=O)O1	PGE2 EP2 inh 46 (no result: Avidin bead fluor, GSH fluor, Efa HMGR inh)
Cc1cccn2c(=O)c(C=NCc3ccco3)c(Nc3ccc(SC(F)F)cc3)nc12	none
CC(C(=O)OCc1nnc(-c2ccccc2)o1)N1C(=O)c2ccccc2C1=O (stereo unspecified)	GSH fluor 263
CC1=NOC(=O)/C1=C\c1ccc(-c2ccc(Br)cc2)o1	PGE2 EP2 inh 76
O=c1c2ccccc2sn1-c1ccccc1	PGE2 EP2 inh 118
CC1CCCN(C(=O)CSc2ncnc3sc4c(c23)CCC4)C1 (stereo unspecified)	none (no result: Avidin bead fluor, GSH fluor, Efa HMGR inh)
COc1ccc(-c2csc(NC(=O)Cn3c(=O)sc4ccccc43)n2)cc1OC	none (no result: Avidin bead fluor, GSH fluor, Efa HMGR inh)
Cc1ccc(-n2nc(C)c(C(=O)O)n2)c(C)c1	none
CC(=NCCc1c(C)[nH]c2ccc(OC(F)(F)F)cc12)C1=C(O)CC(c2ccccc2)CC1=O (stereo unspecified)	Efa HMGR inh 11.5
C=CCNc1nc(Nc2ccc(OC)cc2OC)nc(OCC)n1	Avidin bead fluor 75
CCN(CC)C(=O)c1sc(NC(=O)c2ccc(OC)c(OC)c2)c(C#N)c1C	none (no result: Avidin bead fluor, GSH fluor, Efa HMGR inh)
CC(CN1CCCCC1)C(=O)NNC(=O)C12CC3CC(CC(C3)C1)C2 (stereo unspecified)	none
Cc1cc(-c2sccc2Br)nc(-n2cccc2)n1	EP2 mod 64.6
Cc1cc(C)cc(Nc2c(F)c(F)c(F)c(F)c2C(=O)O)c1	Efa HMGR inh 9.6
CC(=O)[C@@]1(N=Nc2ccc(S(N)(=O)=O)cc2)CCOC1=O	PGE2 EP2 inh 115.8 (no result: Avidin bead fluor, GSH fluor, Efa HMGR inh)
CC(=O)N1CCC2(CC1)C(C#N)=C(N)Oc1n[nH]c(C(F)(F)F)c12	none
COCCn1nnnc1C(c1ccccc1F)N1CCN(c2nc3ccccc3s2)CC1 (stereo unspecified)	none (no result: Avidin bead fluor, GSH fluor, Efa HMGR inh)
CC(=O)Nc1ccc(C2(O)COc3ccccc3O2)cc1 (stereo unspecified)	GSH fluor 262
Cc1ccc(S(=O)(=O)/N=C2/C=C(Sc3ncn[nH]3)C(=O)c3ccccc32)cc1	PGE2 EP2 inh 126
CCC(=O)OCCn1c(=O)c2cc3c(=O)n(CCOC(=O)CC)c(=O)c3cc2c1=O	PGE2 EP2 inh 95
CC1CCCN(S(=O)(=O)c2ccc(NC(=O)CN3CCN(C)CC3)cc2)C1 (stereo unspecified)	none
COc1ccc(NC(=S)N(CCN2CCOCC2)Cc2ccccc2F)cc1	Efa HMGR inh 12
COc1ccc(N2CC(C(=O)Nc3cc(C)ccc3F)CC2=O)cc1 (stereo unspecified)	none (no result: Avidin bead fluor, GSH fluor, Efa HMGR inh)
COC(=O)c1ccc(NC(=O)c2ccc(N(C)S(C)(=O)=O)cc2)cc1	PGE2 EP2 inh 113
O=C(CN1CCOCC1)NCc1ccccc1	Avidin bead fluor 62 (no result: PGE2 EP2 inh)
Cc1cc(CN2CCCCC2)c(O)c(CN2CCCCC2)c1	PGE2 EP2 inh 59 (no result: Avidin bead fluor, GSH fluor, Efa HMGR inh)
C=CCNc1nc(Nc2ccccc2F)nc(OCC)n1	none
Cc1ccc(NC(=S)NC(=O)CC2CC(C)(C)OC2=O)cc1 (stereo unspecified)	Efa HMGR inh 28
Cc1cccc(COCC(Cc2ccccc2)N2CCN(C(=O)c3cccc(Cl)c3)CCC2=O)c1 (stereo unspecified)	none
COc1cccc(C2C=C(c3ccc(Br)s3)Nc3ncnn32)c1OC (stereo unspecified)	PGE2 EP2 inh 112
CCc1nnc(NC(=O)CCN2C(=O)CCC2=O)s1	GSH fluor 264
CCN(c1ccc(N=Cc2c(O)n(Cc3ccc(OC)cc3)c(=O)c3ccccc23)cc1)C(C)C	GSH fluor 155
C=CCn1c(SCC(O)CCl)nc2c1c(=O)[nH]c(=O)n2C (stereo unspecified)	none (no result: Avidin bead fluor, GSH fluor, Efa HMGR inh)
COCCn1c2ccccc2n2c(=O)n(CC(=O)N3CC(C)CC(C)C3)nc12 (stereo unspecified)	none (no result: Avidin bead fluor, GSH fluor, Efa HMGR inh)
COc1ccc(-n2nnnc2SCC(=O)Nc2cc(C)ccc2OC)c(OC)c1	none (no result: Avidin bead fluor, GSH fluor, Efa HMGR inh)
CC(C)C(=O)NC(c1ccccc1)c1cc([N+](=O)[O-])c2cccnc2c1O (stereo unspecified)	none
COc1ccc(C2(C(=O)N[C@H](C)Cn3nnc4ccccc43)CC2)cc1	none (no result: Avidin bead fluor, GSH fluor, Efa HMGR inh)
Cc1cc(C)n(CCNC(=O)c2ncoc2-c2ccc(F)cc2)n1	none (no result: Avidin bead fluor, GSH fluor, Efa HMGR inh)
CCOC(=O)/C(C#N)=C(C)/C=C1\Sc2ccccc2N1CC	Avidin bead fluor 70
CCOC(=O)c1c(NC(=O)COc2cccc3c2CCN(CC)C3=O)sc2c1CCC2	EP2 mod 63.7

Compound activity as filed in PubChem.
